The values that follow come from the supplement of paper PMC6897291.

The experiment concerns U-2932. In words: growth inhibition by drug alone (1 - RLU/untreated control) (fraction); higher = stronger inhibition. As to conditions: 177Lu-lilotomab satetraxetan 0 ug/ml. The method, then:
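U-2932 ABC-DLBCL cells were pretreated or not for 18 h with 1 ug/ml 177Lu-lilotomab satetraxetan (600 MBq/mg), washed and seeded (3000 cells/well) on 384-well plates pre-printed with the Selleck Cambridge Cancer Compound library. Viability was read by RealTime-Glo luminescence on days 3-6 after seeding. Effect = 1 - RLU/mean RLU of the 48 untreated no-drug control wells per plate; Bliss score = (M-E)/(1-Fa), with E the expected Bliss-additive effect.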

Each structure is given as a SMILES string.

For the compound `N.N.[Cl][Pt][Cl]` [Cisplatin], the “growth inhibition by drug alone” value runs as follows: (10 nM, time (day): 3) 0.0383; (10 nM, time (day): 4) 0.00908; (10 nM, time (day): 5) -0.0126; (10 nM, time (day): 6) 0.00453; (1000 nM, time (day): 3) -0.0314; (1000 nM, time (day): 4) -0.0428. Further, the “growth inhibition by drug alone” value by setting is: (1000 nM, time (day): 5) -0.0416; (1000 nM, time (day): 6) 0.0312.
As for `CN(C)CCN(C)CCc1ccc(Cl)c(Cl)c1`, the “growth inhibition by drug alone” value by setting is: (10 nM, time (day): 3) -0.0253; (10 nM, time (day): 4) -0.0155; (10 nM, time (day): 5) 0.000169; (10 nM, time (day): 6) 0.0547; (1000 nM, time (day): 3) -0.0569; (1000 nM, time (day): 4) -0.0395. The “growth inhibition by drug alone” value runs as follows: (1000 nM, time (day): 5) -0.0761; (1000 nM, time (day): 6) -0.214.
In the case of `CC(=O)Nc1ccc(OC[C@](C)(O)C(=O)Nc2ccc([N+](=O)[O-])c(C(F)(F)F)c2)cc1` [Andarine (GTX-007)], the “growth inhibition by drug alone” value was 0.0764 (10 nM, time (day): 3); 0.0433 (10 nM, time (day): 4); -0.0579 (10 nM, time (day): 5); -0.0688 (10 nM, time (day): 6); 0.0614 (1000 nM, time (day): 3); 0.0399 (1000 nM, time (day): 4). In addition, the “growth inhibition by drug alone” value is -0.0394 (1000 nM, time (day): 5) and 0.0038 (1000 nM, time (day): 6).
Consider `N[C@@H](Cc1ccc(N(CCCl)CCCl)cc1)C(=O)O` [Melphalan], for which the “growth inhibition by drug alone” value by setting is: (10 nM, time (day): 3) 0.0288; (10 nM, time (day): 4) 0.0447; (10 nM, time (day): 5) -0.0175; (10 nM, time (day): 6) -0.0774; (1000 nM, time (day): 3) -0.0212; (1000 nM, time (day): 4) 0.00786. Moreover, the “growth inhibition by drug alone” value was -0.0265 (1000 nM, time (day): 5) and -0.169 (1000 nM, time (day): 6).
On to `CC(C)[C@]12O[C@H]1[C@@H]1O[C@]13[C@]1(O[C@H]1C[C@H]1C4=C(CC[C@@]13C)C(=O)OC4)[C@@H]2O` [Triptolide], for which the “growth inhibition by drug alone” value reads like this: (10 nM, time (day): 3) 0.345; (10 nM, time (day): 4) 0.52; (10 nM, time (day): 5) 0.63; (10 nM, time (day): 6) 0.677; (1000 nM, time (day): 3) 0.959; (1000 nM, time (day): 4) 0.971. Besides, the “growth inhibition by drug alone” value is 0.978 (1000 nM, time (day): 5) and 0.982 (1000 nM, time (day): 6).
